The results in this text go back to PubChem BioAssay AID449762 (Southern Research Specialized Biocontainment Screening …, 2010).

Several values for one entry are separate records, joined by “and”; a condition that tells them apart may be missing. Identical values can stand only once. In all, about 330,000 compounds went through this assay and about 1,900 (0.58%) were called active. Inconclusive results (about 4%) are left out. Cut-off read from the data, not from the text of the source: inconclusive = inhibition above about 70% without an active follow-up result; inactive = below that. Not all results are given here. Measured potencies and affinities stand elsewhere.

The nature of this experiment: M. tuberculosis growth inhibition, HTS (AID 449762).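 Note: bacterial growth assessed after seven days of incubation.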 As to conditions: M. tuberculosis H37Rv growth inhibition, 7H9 media; at 25 µM; hits give high values.
Consider `Cc1nc(SCc2ccccc2F)c2cnn(-c3ccccc3)c2n1`, for which the inhibition was 9.04% (inactive).

Consider `Cc1ccc(-c2nc(C(=O)NCCCN3CCOCC3)cc3c2[nH]c2ccccc23)cc1`, for which the inhibition was -3.27% (inactive).

Turning to `COc1cccc(-c2nc(C(=O)NCCCN3CCOCC3)cc3c2[nH]c2ccccc23)c1`, the inhibition is -10% (inactive).

In the case of `Cc1ccc(OCCn2ncc3ccccc3c2=O)c(C)c1`, the inhibition was 9.3% (inactive).

`COc1ccc2c(c1)C(=NO)c1cc(OC)ccc1-2`: the inhibition is -4.82% (inactive).

Turning to `ON=C1c2cc(OCCN3CCCCC3)ccc2-c2ccc(OCCN3CCCCC3)cc21`, the inhibition is 7.74% (inactive).

In the case of `CC1CCCC(C)N1C(=O)COC(=O)c1ccccc1O` (stereo not drawn), the inhibition is 2.65% (inactive).

In the case of `O=c1[nH]c2ccccc2nc1-c1ccccc1`, the inhibition is -0.96% (inactive).

Turning to `O=c1[nH]c2ccccc2nc1-c1ccc(Cl)cc1`, the inhibition was 2.14% (inactive).

Regarding `O=C(N/N=C/C=C/c1ccco1)C(O)c1ccccc1` (stereo not drawn), the inhibition was 50.7% (inactive).

`O=C(CCCCCCC(=O)c1ccccc1)c1ccccc1`: the inhibition is -5.92% (inactive).

In the case of `O=C(CCCCCCCC(=O)c1ccccc1)c1ccccc1`, the inhibition is 4.08% (inactive).

As for `COCC(=O)NC1(c2nnnn2CCOC(=O)Nc2ccc(Cl)cc2)CCCCC1`, the inhibition was -9.42% (inactive).

Regarding `S=C(Nc1ccccc1Cl)Nc1ccc(Cl)cc1Cl`, the inhibition is -2.8% (inactive).

On to `S=C(NCCNC(=S)Nc1ccccc1Cl)Nc1ccccc1Cl`, for which the inhibition is 4.51% (inactive).

Regarding `CCC(Sc1nnc2c3ccccc3n(CC)c2n1)C(=O)Nc1sc2c(c1C#N)CCCC2` (stereo not drawn), the inhibition is 1.09% (inactive).

For the compound `O=[N+]([O-])c1ccc(Nc2nc(N3CCOCC3)nc(N3CCOCC3)n2)cc1`, the inhibition is -0.58% (inactive).

Consider `O=[N+]([O-])c1ccc(Nc2nc(NCCO)nc(N3CCCC3)n2)cc1`, for which the inhibition was 7.94% (inactive).

As to `S=C(Nc1ccccc1Cl)N(CCCN1CCOCC1)Cc1ccco1`, the inhibition is 0.76% (inactive).

As for `Cc1ccc(-c2cc(C(=O)NC3=NCCS3)c3cc(Br)ccc3n2)o1`, the inhibition was 8.99% (inactive).

As for `Cc1ccc2nc(-c3cccc(Br)c3)cc(C(=O)NC3CC3)c2c1`, the inhibition is -6.86% (inactive).

Consider `CCN(Cc1ccccc1)C(=O)COC(=O)c1cc(S(=O)(=O)Nc2c(C)n(C)n(-c3ccccc3)c2=O)ccc1C`, for which the inhibition was 5.3% (inactive).

With `CCCCCN(C(=O)CCCSc1nncs1)c1c(N)n(CCCC)c(=O)[nH]c1=O`, the inhibition is 3.89% (inactive).

`CCN(CC)c1ccc(/C=C/[N+](=O)[O-])cc1`: the inhibition was 0.21% (inactive).

Regarding `CN(C)c1ccc(/C=C/[N+](=O)[O-])cc1`, the inhibition is 39% (inactive).

Regarding `Cc1ccc(/C=N/NC(=O)c2csc(C)c2)o1`, the inhibition was 4.06% (inactive).

As for `O=[N+]([O-])c1ccc(Sc2cccc3cccnc23)c([N+](=O)[O-])c1`, the inhibition was 65.5% (inactive).

On to `O=c1cc(-c2ccccc2)nc(Sc2ccc([N+](=O)[O-])cc2[N+](=O)[O-])[nH]1`, for which the inhibition is 57.1% (inactive).

As to `O=C(O)c1cc(N2C(=O)C3C4C=CC(C4)C3C2=O)ccc1NCc1cccnc1` (stereo not drawn), the inhibition is 4.01% (inactive).

Take `CCN(c1cc(C)cc(C)c1)S(=O)(=O)c1nnc(NC(=O)C(C)(C)C)s1`: the inhibition was 5.8% (inactive).

Regarding `N/C(=N\OS(=O)(=O)c1cc(Cl)ccc1Cl)c1ccncc1`, the inhibition was 1.49% (inactive).

In the case of `Cc1ccc(-c2c(C(=O)N/N=C/c3ccc(OC(C)C)cc3)nnn2-c2nonc2N)cc1`, the inhibition was 5.21% (inactive).

Turning to `CCN1CCN(C(=O)C2CCN(Cc3nc(-c4cccc(Cl)c4)oc3C)CC2)CC1`, the inhibition was -0.4% (inactive).

Consider `Cc1oc(-c2cccc(Cl)c2)nc1CN1CCC(C(=O)N2CCN(c3ccccn3)CC2)CC1`, for which the inhibition was 16.8% (inactive).

For `C=CCn1c(O)c(C(C)=NCCc2ccccc2)c(=O)[nH]c1=O`, the inhibition was -9.8% (inactive).

For `COc1cccc(NC(=O)c2cc(CN3C(=O)c4ccccc4C3=O)ccc2OC)c1`, the inhibition is -11.3% (inactive).

In the case of `Cc1ccc(C(=O)O/N=C(\N)c2ccc(Br)cc2)cc1`, the inhibition was 17.7% (inactive).

For `Cc1cc(C)cc(C(=O)O/N=C(\N)c2ccc(Br)cc2)c1`, the inhibition was 2.33% (inactive).

In the case of `Cc1ccc(-c2csc3ncnc(NCCC(=O)O)c23)cc1C`, the inhibition is 3.2% (inactive).

Regarding `COC(=O)C1=C(C)N(C)C(=O)NC1c1cc2c(cc1Br)OCO2` (stereo not drawn), the inhibition was -1.06% (inactive).

In the case of `Nc1nc(CN2CCN(c3cccc(Cl)c3)CC2)nc(N2CCCc3ccccc32)n1`, the inhibition was 34.9% (inactive).

As to `COc1cccc(N2CCN(Cc3nc(N)nc(N4CCCc5ccccc54)n3)CC2)c1`, the inhibition was 55.4% (inactive).

On to `O=S(=O)(Cc1cc(Cl)nc(-c2ccncc2)n1)c1ccccc1`, for which the inhibition was 3.28% (inactive).

For `Cc1ccn2c(NC3CCCCC3)c(-c3cccc(SC4CCCCC4)c3)nc2c1`, the inhibition was 48.6% (inactive).

Turning to `Cc1ccn2c(NC3CCCC3)c(-c3ccncc3)nc2c1`, the inhibition is -13.9% (inactive).

As to `CC(C)CC(NS(=O)(=O)c1ccc2c(c1)oc(=O)n2C)C(=O)NCc1cccnc1` (stereo not drawn), the inhibition is -12.4% (inactive).

`COCCCN1C(=O)c2ccc(C(=O)Nc3cccc(OC)c3)cc2C1=O`: the inhibition is -8.36% (inactive).

Take `COc1ccc(CCNC(=O)c2ccc([N+](=O)[O-])cc2Cl)cc1OC`: the inhibition is -2.83% (inactive).

`CCc1cc(C(=O)NC2CCCN(Cc3ccccc3F)C2)n(C)n1` (stereo not drawn): the inhibition is 6.68% (inactive).

For `CC(C)CN(C(=O)CCC(=O)OC(C)C(=O)Nc1cccc(C#N)c1)c1c(N)n(CC(C)C)c(=O)[nH]c1=O` (stereo not drawn), the inhibition is -4.92% (inactive).

Consider `CCOC(=O)CSc1nnc(COc2ccc3ccccc3c2)o1`, for which the inhibition is 6.46% (inactive).

With `COC(=O)CSc1nnc(COc2ccc3ccccc3c2)o1`, the inhibition was -6.41% (inactive).

With `COc1ccc(N2CCN(C(=O)CCS(=O)(=O)c3ccc4c(c3)NC(=O)C(C)S4)CC2)cc1` (stereo not drawn), the inhibition is 6.18% (inactive).

`Cc1ccc(C(=O)Oc2ccc(Br)cc2C(=S)N2CCOCC2)cc1`: the inhibition is 11.3% (inactive).

Turning to `O=Cc1c(NCc2ccc(Cl)cc2)c2ccccc2[nH]c1=O`, the inhibition was 2.94% (inactive).

`CCCN(CC(=O)Nc1ccccc1OC)C(=O)CCC(=O)c1ccc(OCC)cc1`: the inhibition is 3.5% (inactive).

As for `CSc1ccc(CNC(=O)C2Cc3cc(S(=O)(=O)N4CCCC4)ccc3N2C(C)=O)cc1` (stereo not drawn), the inhibition was 2.84% (inactive).

For the compound `CCc1ccc(CNC(=O)C2Cc3cc(S(=O)(=O)N4CCCC4)ccc3N2C(C)=O)cc1` (stereo not drawn), the inhibition was -2.81% (inactive).

Take `C=CCN(CC=C)C(=O)C[n+]1ccc(C(N)=O)cc1`: the inhibition is 6.91% (inactive).

On to `COCCN1C(=O)C(=O)/C(=C(/O)c2ccc(S(=O)(=O)N3CCCCC3)cc2)C1c1ccc(O)c(OC)c1` (stereo not drawn), for which the inhibition was -2.3% (inactive).

Regarding `CN(c1ccccc1)S(=O)(=O)c1cccc(NC(=O)CSc2nnc(N)s2)c1`, the inhibition was 3.34% (inactive).

Consider `O=C1Nc2ccc(Br)cc2/C1=C/c1ccc(C(=O)O)cc1`, for which the inhibition was 0.13% (inactive).

Consider `O=C(CC1(O)C(=O)Nc2ccc(Br)cc21)c1ccc2c(c1)OCO2` (stereo not drawn), for which the inhibition is -6.14% (inactive).

`CC(C)C(=O)Nc1c2c(nn1-c1ccc([N+](=O)[O-])cc1)CS(=O)(=O)C2`: the inhibition was 3.07% (inactive).

Regarding `Cc1ccc(F)cc1NC(=O)c1c(-c2ccccc2)noc1C`, the inhibition was -8.46% (inactive).

As to `CCOc1ccc(C(=O)Nc2ccc3nc(N4CCN(CC)CC4)cc(C)c3c2)cc1`, the inhibition is 43.7% (inactive).

In the case of `CCOc1[nH]n(-c2ccccc2)c(=O)c1C=Nc1ccc(C)cc1`, the inhibition is 9.52% (inactive).

For `CCOc1[nH]n(-c2ccccc2)c(=O)c1C=Nc1ccccc1`, the inhibition is 19% (inactive).

As to `Cc1ccccc1-n1c(-c2ccc([N+](=O)[O-])cc2)nc2ccccc2c1=O`, the inhibition was 2.55% (inactive).

With `COc1ccc(NC(C)=O)c(C)c1`, the inhibition was -2.52% (inactive).

As for `c1ccc(-c2n[nH]c(-c3ccccn3)n2)nc1`, the inhibition was -3.4% (inactive) and -2.35% (inactive).

For the compound `c1ccc(-c2nc(-c3ccncc3)n[nH]2)nc1`, the inhibition is -0.34% (inactive).

For `O=C(NCc1ccccc1F)c1cc(=O)[nH]c2ccccc12`, the inhibition is 1.18% (inactive).

Turning to `Cc1ccc2nsnc2c1S(=O)(=O)N1CCOCC1`, the inhibition is -4.54% (inactive).

On to `COc1ccc(CCNC(=O)c2ccc(CNS(=O)(=O)c3cc(C)ccc3C)cc2)cc1OC`, for which the inhibition is -3.98% (inactive).

With `O=S(=O)(Nc1ccccn1)c1ccc(Br)cc1`, the inhibition was 10.2% (inactive).

With `Cc1c(NS(=O)(=O)c2ccc(Br)cc2)c(=O)n(-c2ccccc2)n1C`, the inhibition was 0.05% (inactive).

As for `O=C(c1cc(F)ccc1F)C1CCCN(CCCc2ccccc2)C1` (stereo not drawn), the inhibition is 10.3% (inactive).

For `CC(CCc1ccccc1)NC(=O)COC(=O)C1CCC(C(C)(C)C)CC1` (stereo not drawn), the inhibition was 6.62% (inactive).

Consider `CN1CCc2c(OCC(=O)N3CCC(Cc4ccccc4)CC3)cccc2C1=O`, for which the inhibition was 5.02% (inactive).

With `Cc1cc(NC(=O)c2ccc(C)s2)n(-c2nc3ccccc3[nH]2)n1`, the inhibition is 56.9% (inactive).

Regarding `Cc1cc(NC(=O)c2cccs2)n(-c2nc3ccccc3[nH]2)n1`, the inhibition is 57.9% (inactive).

Consider `CCn1nnnc1SCC(=O)N1CCCCC1`, for which the inhibition was 0.5% (inactive).

Regarding `O=C1NC(=Nc2ccccc2)SC1Cc1ccccc1` (stereo not drawn), the inhibition is -10.5% (inactive).

Turning to `O=C1N/C(=N/N=C/c2ccc(O)cc2)SC1Cc1ccccc1` (stereo not drawn), the inhibition is -5.03% (inactive).

Turning to `CCC(Sc1nc2ccc(N)cc2s1)C(=O)Nc1nccs1` (stereo not drawn), the inhibition was 61% (inactive).

In the case of `C[n+]1cnn2c1SCC1(COC1)C2`, the inhibition is 3.72% (inactive).

In the case of `O=C(CNC(=O)c1ccc(Cl)cc1)c1ccccc1`, the inhibition was -1.27% (inactive).

Regarding `O=C(CNC(=O)c1ccc(F)cc1)c1ccc(Cl)cc1`, the inhibition was 6.46% (inactive).

As to `C=C(C)Cn1c(C)cc(C)c(S(=O)(=O)c2cccc(C)c2)c1=O`, the inhibition is -7.99% (inactive).

Turning to `CCOc1cc(CNc2ccc(Br)cc2)cc(Br)c1OCC(=O)NC(C)(C)C`, the inhibition was -3.44% (inactive).

Turning to `CC(=O)c1ccc(N2CCN(C(=O)c3cc4c(C)nc5ccccc5c4o3)CC2)cc1`, the inhibition was 4.42% (inactive).

`Cc1nc2ccccc2c2oc(C(=O)N3CCN(c4ccc([N+](=O)[O-])cc4)CC3)cc12`: the inhibition is 26.2% (inactive).

What is called inhibition is the change of the read-out against control, counted positive when it falls.
